Experimental data: the supplement of paper PMC6555819

What was measured:
Test in all cases: PBM binding z-score (relative to random genomic background probes); higher = stronger binding; sequences stand for … in GC…GCGATTGACAGCGTAGAATGAAGG
[1] = test system: FXR:RXRa (NR concentration 270 nM, RXRa partner concentration 90 nM)
Outline: (§1)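 Ligand-free nuclear receptor dimers were applied to custom Agilent 4×180K protein-binding microarrays whose double-stranded probes carried direct-repeat seeds, single-nucleotide variants, half-site ablations and random human genomic background sequences in 34-nt variable regions. Incubation lasted 1 h. Binding z-scores were computed against the random background probes from regression-normalized fluorescence.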

[2] = test system: LXRa:RXRa (NR concentration 270 nM, RXRa partner concentration 90 nM)
Outline: as §1

[3] = test system: LXRa homodimer (NR concentration 270 nM)
Outline: as §1

[4] = test system: LXRb:RXRa (NR concentration 270 nM, RXRa partner concentration 90 nM)
Outline: as §1

[5] = test system: LXRb homodimer (NR concentration 270 nM)
Outline: as §1

[6] = test system: PPARa:RXRa (NR concentration 270 nM, RXRa partner concentration 90 nM)
Outline: as §1

[7] = test system: PPARg:RXRa (NR concentration 180 nM, RXRa partner concentration 90 nM)
Outline: as §1

[8] = test system: PPARg:RXRa 270nM:90nM, anti-RXR (NR concentration 270 nM, RXRa partner concentration 90 nM)
Outline: as §1

[9] = test system: PPARg:RXRa 30nM:10nM, anti-RXR (NR concentration 30 nM, RXRa partner concentration 10 nM)
Outline: as §1

[10] = test system: PPARg:RXRa 90nM:30nM, anti-RXR (NR concentration 90 nM, RXRa partner concentration 30 nM)
Outline: as §1

Sequence	PBM binding z-score [1]	PBM binding z-score [2]	PBM binding z-score [3]	PBM binding z-score [4]	PBM binding z-score [5]	PBM binding z-score [6]	PBM binding z-score [7]	PBM binding z-score [8]	PBM binding z-score [9]	PBM binding z-score [10]
TCGAGTAGGTTACCAATGGGGCATTCCGCTTTCT	0.135	1.46	-0.855	0.838	-1.11	1.01	-0.123	1.1	1.11	0.974
CCAAGCAGGCCAGGGTCACTCAAGCATTTCGCTT	2.12	1.76	-0.279	1.95	-0.754	3.07	0.977	1.81	-0.229	0.599
ATCTCTAGGTAAGACTCAGATCAGTGAAGAACGC	0.264	0.336	0.262	-0.0617	0.692	-0.153	0.264	0.0019	0.134	0.3
TCAGACAGATGAAGGTAACTCAGGTACGCAGTCG	0.719	0.98	-0.272	0.763	-0.545	0.832	0.832	2.06	4.27	3.3
AGAACGAGGGCAATGAGTTGATAGGACGGGTGGC	0.234	0.0995	-0.497	-0.197	-0.468	1.05	1.48	0.681	0.137	0.397
ATCGAAAGGTCGACGAGATGAGTATACACCGTTT	3.66	2.9	0.0102	2.41	0.483	4.04	2.7	2.66	1.14	1.85
GCTAGCTGGCCATTTGGGTCACTCAATGACGGGC	-0.265	-0.387	-0.995	-0.164	-1.15	0.689	0.205	-0.0931	-1	-0.612
CTCGAAAGGTCGGTTGAGGTTAGTATACGGATAA	3.06	2.88	0.205	1.97	0.0146	2.81	0.316	1.21	0.186	0.845
AGAACGAGGGCACCCTGAGTTGATAGCAGAGTAG	0.236	0.52	-0.169	-0.0951	-0.924	1.6	1.55	1.27	0.134	0.693
AGTCAAAGTTCACTAGGTAATGTAAGATTCAGCT	4.99	4.85	2.91	3.07	0.939	4.58	7.06	6.01	3.43	5.25
TCATATAGGTAAAAGGTGGAAGTCGGTGTGGTAA	0.924	0.974	0.29	1.22	0.619	3.71	6.89	7.1	6.28	7.79
CGAACTAGGCCATTGACAGGACAGTGAATAGTAA	-0.28	-0.21	0.0668	-0.366	-0.825	1.53	2.02	1.77	0.274	0.972
CAAACTAGGTCCAGGTCAAAGTCGGTTTGTGCCA	2.21	2.36	1.47	1.98	0.0545	3.29	2.6	3.28	0.928	2.59
CGAACTAGGTCATTGACAGGACGGTGAATAGTAA	4.57	2.37	0.115	1.47	-0.0948	4.67	7.41	6.31	3.36	5.61
CGTCCAAGGTCAATGGTCAGTGAAGAGATGACGG	6.47	4.43	0.613	3.19	0.452	4.93	4.14	4.38	1.83	3.55
ATACCAAGGTGATCGTGAGGTCGTTGAAACTAAC	2.15	1.49	0.854	1.6	0.171	2.03	0.268	0.273	-0.226	0.172
TCTTGTAGATCATCAGGAGGTTAAGAAAGATCGA	0.0818	1.07	-0.0921	0.94	-0.422	1.1	-0.109	1.34	2.4	1.84
CCTATTAGTTGACCATTAGGGCAACCGAAGCTCG	0.493	0.0846	0.475	0.224	0.396	0.454	0.203	0.612	0.0251	0.278
CGAACCAGGTCAAGGACAGTGAATCTCCGCACGC	4.75	2.98	0.32	2.36	-0.00984	4.52	4.96	4.26	1.28	3.31
TCTATTAGTTGATTAGCGCAACCGAAACAGCGGA	0.828	0.894	0.314	0.663	0.632	0.774	0.0474	2.11	3.89	2.97
GCTTACGGGTCATAGGTTATAGCATGAATAGAAT	5.98	4.32	0.326	4.2	0.262	5.87	9.25	7.94	6.8	8.53
CAAACTAGGTCAGCGGAAGGTCAAAGTCCGCATG	4.7	5.1	3.95	4.3	0.622	5.61	7.65	6.54	4.12	6.37
GGCACGAGGGCATTCGAGTTGATAGCATGGCGAT	1.22	1.79	-0.515	0.139	-1.26	0.942	0.663	0.216	-0.477	-0.229
CCTAGCAGGCCAATCTGGGTCACTCAAGGCTTGA	1.5	1.42	-0.498	0.851	-1.04	3.1	1.69	2.6	-0.232	1.52
ACTCGGAGGACAAAGGTCAGAGCAACGCCAGTGA	4.23	4.45	1.56	3.47	0.134	5.14	7.86	7.16	6.17	7.18

Sequence	PBM binding z-score [1]	PBM binding z-score [2]	PBM binding z-score [3]	PBM binding z-score [4]	PBM binding z-score [5]	PBM binding z-score [6]	PBM binding z-score [7]	PBM binding z-score [8]	PBM binding z-score [9]	PBM binding z-score [10]
CCTAGTTGGTCAAAGTCACACACGCTATAGGTAC	0.342	0.505	0.567	0.625	0.603	0.517	1.35	1.68	0.915	1.46
ACTAGCAGGCCAAGGGTCCCTCAAGATTAGTCCG	-0.253	-0.502	-0.631	-0.64	-1.13	1.09	2.3	4.09	1.73	3.84
TCTTGTAGAGCAAGCAGGTTAAGAAAGCCTGAGT	-0.159	-0.27	-0.458	-0.282	-1.49	0.415	-0.461	0.511	1.29	1.1
CCTTACGGGTCACGCGGTTATAGCACGACGAGCG	6.26	4.51	0.11	3.64	0.0354	5.65	6.07	6.24	2.58	4.96
TATTGTAGATCAGCAGGTTAAGAAAGCTGGCCAA	-0.221	-0.214	-0.56	-0.0553	-0.105	0.342	-0.269	0.483	-0.249	0.429
TCATATAGGTAAACAGGTGCAAGTCCGTAAGTTA	0.886	1	0.433	1.02	-0.121	1.65	1.1	2.53	3.85	3.12
ATATGTAGGTTACATCCGGGACATTCAGGCTATG	0.396	2.2	0.343	1.11	0.574	3.44	5.41	4.47	1.95	3.37
GATACAGGGTCAAGGCCAGATTACGCGTATTGAT	7.02	4.53	0.129	4.07	0.268	5.77	5.99	5.29	2.36	4.09
CCAACTAGGTCACCGGAAGGTCAAAGTCCGCATG	6.49	5.96	5.35	5.35	1.43	5.81	9.14	7.51	5.79	6.94
TAGCCTAGGTCATACGGGCCAGTATAGTGTCGGC	4.14	3.21	0.859	1.8	-0.00996	3.5	2.18	2.57	0.318	1.54
CCTAGTTGGTCAAGGTCACACAAGCTATAGGTAC	4.29	3.95	1.98	3.76	1.03	4.21	3.5	4.1	1.36	2.63
GGAACGAGGGCAAAGTTGATAACATCTGTCGACG	1.57	1.1	-0.134	1.12	-0.18	4.13	7.22	7.08	6.1	7.67
GCTTGTAGATCAAGGTTAAAAAAGACTAAGCTAA	0.221	1.35	-0.113	0.828	-0.501	1.84	1.19	2.38	0.522	1.79
GTACCCAGGTGAATAGGTCGTTGATGAGTAGGCG	0.381	0.343	-0.131	0.285	-0.0749	1.59	1.34	1.25	0.309	0.972
CCTAGTTGGTCGGGAGGTCACACACCGGATATGA	3.79	3.32	2.67	3.48	1.04	3.89	2.12	2.73	0.776	2.07
ACTCGGAGGACTAAGGTCAGAGCTACGCCAGTGA	1.93	1.78	0.464	1.49	-0.00791	2.52	1.93	2.96	0.578	2.41
CCGACTGGGGCCAGGTTACCATAACGCACAGCCA	0.0157	-0.087	-0.139	0.152	-0.749	0.188	0.629	0.301	-0.675	-0.256
GGAACGTGGGCAAAGTTGATAGCATCTGTCGACG	-0.58	-0.566	-0.508	-0.667	-0.939	0.742	1.45	3.26	0.952	2.7
CGAACTAGGTCAGAACAGGACAGTCAAGGATGAT	1.77	1.06	0.173	0.627	-0.362	3.31	5.24	4.41	1.74	3.31
ATCGAAAGGTCGTGAGGTGAGGATACAGAAAGGC	5.69	4.09	0.323	3.37	0.581	5.08	4.41	4.73	1.86	3.51
GCTGTTAGGTCAACTGATGGTCAGCTAAAGCTCG	4.8	3.67	0.551	2.5	1.02	3.78	2	2.74	0.501	1.61
GGAACGAGGGCACAGTTGATAGCATCTGTCGACG	0.318	0.136	-0.684	-0.053	-0.903	1.95	3.25	3.63	1.56	3.28
CCTTGCGGGTCAAGGTTATAGCACGGGTGGTACG	4.66	3.22	0.11	2.6	-0.432	4.96	5.05	5.18	2.05	4.21
CCTACCGGGCCAAGGTCATTGATCAGTCAAAGCA	3.14	3.01	1.23	2.66	-0.522	3.66	1.86	2.48	0.154	1.76
